Structures can show the parent of a compound that is named as a salt. ± gives the standard deviation of the averaged measurements.
These compounds were tested on Saccharomyces cerevisiae BY4741 SeMeCo community (assay: mean cell size (pixel area) (pixels); higher = larger cells). Settings: 10 µM; 24 h; SM minimal medium.
How it was run: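 In this assay, mean cell pixel area per well was obtained from automated confocal images of paraformaldehyde-fixed yeast analysed in Harmony. The cells were a Saccharomyces cerevisiae BY4741 community with four plasmids, each complementing one auxotrophy and carrying a fluorescent marker, grown for 24 h in SM medium with drug at a final 10 µM in 384-well plates. Values are averaged across 3 replicates. Same SeMeCo high-content imaging drug screen: Selleck FDA-approved drugs at 10 µM, 24 h in SM medium, 384-well plates, 3 replicates.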
With `Cn1nnc(-c2ccc(-c3ccc(N4C[C@H](COP(=O)(O)O)OC4=O)cc3F)cn2)n1` [Tedizolid Phosphate] the mean cell size was 12.5 ± 0.29.
With `CCN1CCCC1CNC(=O)c1cc(S(N)(=O)=O)ccc1OC` (stereo not given) [Sulpiride] the mean cell size was 12.54 ± 0.037.
`COc1ccccc1OCC(O)CN1CCN(CC(=O)Nc2c(C)cccc2C)CC1` (stereo not given) [Ranolazine] gave a mean cell size of 12.5 ± 0.23.
Work on `C#C[C@]1(O)CC[C@H]2[C@@H]3CCc4cc(OC5CCCC5)ccc4[C@H]3CC[C@@]21C` [Quinestrol] yielded a mean cell size of 12.4 ± 0.25.
In the case of `Clc1ccc(COC(Cn2ccnc2)c2ccc(Cl)cc2Cl)c(Cl)c1` (stereo not given) [Miconazole], the mean cell size is reported as 12.5 ± 0.13.
`CC(=O)[O-].[K+]` [Potassium acetate] gave a mean cell size of 12.5 ± 0.15.
`CCOC(=O)C1=C[C@@H](OC(CC)CC)[C@H](NC(C)=O)[C@@H](N)C1` [Oseltamivir Phosphate] was tested, and the mean cell size was 12.42 ± 0.039.
For `NC(=NCCCCCCN=C(N)N=C(N)Nc1ccc(Cl)cc1)N=C(N)Nc1ccc(Cl)cc1` [Chlorhexidine?2HCl], the mean cell size was 11.38 ± 0.084.
For `NS(=O)(=O)Cc1noc2ccccc12` [Zonisamide], the mean cell size was 12.4 ± 0.24.
`CN1C2CCCC1CC(NC(=O)c1nn(C)c3ccccc13)C2` (stereo not given) [Granisetron] gave a mean cell size of 12.3 ± 0.14.
`Cc1c(-c2ccccc2)oc2c(C(=O)OCCN3CCCCC3)cccc2c1=O` [Flavoxate HCl] gave a mean cell size of 12 ± 0.18.
Compound `N=C(N)NC(=O)c1nc(Cl)c(N)nc1N` [Amiloride HCl dihydrate] has a mean cell size of 12.1 ± 0.19.
`Cc1nnc(SCC2=C(C(=O)O)N3C(=O)[C@@H](NC(=O)Cn4cc(Cl)c(=O)c(Cl)c4)[C@H]3SC2)s1` [Cefazedone] gave a mean cell size of 12.5 ± 0.39.
`CC(=O)[C@@]1(O)CC[C@H]2[C@@H]3CCC4=CC(=O)CCC4=C3[C@@H](c3ccc(N(C)C)cc3)C[C@@]21C` [Ulipristal] gave a mean cell size of 12.3 ± 0.16.
`Cc1nccn1CC1CCc2c(c3ccccc3n2C)C1=O` (stereo not given) [Ondansetron Hydrochloride Dihydrate] gave a mean cell size of 12.3 ± 0.24.
`CCN(CC)CCOC(=O)c1ccc(N)cc1` [Procaine] was tested, and the mean cell size was 12.2 ± 0.13.
`O=C1CN(/N=C/c2ccc([N+](=O)[O-])o2)C(=O)N1` [Nitrofurantoin] showed a mean cell size of 12.47 ± 0.1.
`N=C(N)NC(=O)c1nc(Cl)c(N)nc1N` [Amiloride HCl] was tested, and the mean cell size was 12.59 ± 0.11.
With `COc1cnc(NS(=O)(=O)c2ccc(N)cc2)nc1` [Sulfameter] the mean cell size was 12.53 ± 0.07.
For `CCCSc1ccc2[nH]c(NC(=O)OC)nc2c1` [Albendazole], the mean cell size was 12.59 ± 0.075.
`COc1ccc(Cl)cc1C(=O)NCCc1ccc(S(=O)(=O)NC(=O)NC2CCCCC2)cc1` [Glyburide (Glibenclamide)] was tested, and the mean cell size was 12.36 ± 0.11.
In the case of `CC(=O)NC[C@H]1CN(c2ccc(N3CCOCC3)c(F)c2)C(=O)O1` [Linezolid], the mean cell size is reported as 12.51 ± 0.11.
`CC1(C)S[C@@H]2[C@H](NC(=O)C(C(=O)O)c3ccccc3)C(=O)N2[C@H]1C(=O)O` (stereo not given in full) [Carbenicillin disodium] showed a mean cell size of 12.53 ± 0.098.
`Oc1ccc(C2CNCCc3c2cc(O)c(O)c3Cl)cc1` (stereo not given) [Fenoldopam mesylate] was tested, and the mean cell size was 12.9 ± 0.26.
`COCC(=O)Nc1cc(Sc2ccccc2)ccc1N=C(NC(=O)OC)NC(=O)OC` [Febantel] showed a mean cell size of 12.3 ± 0.18.
Compound `CCCCCc1ccc(C)cc1O` [Amylmetacresol] has a mean cell size of 12.4 ± 0.14.
Compound `O=C(c1ccc(OCCN2CCCCC2)cc1)c1c(-c2ccc(O)cc2)sc2cc(O)ccc12` [Raloxifene HCl] has a mean cell size of 12.2 ± 0.27.
Work on `CC(=O)[C@H]1CC[C@H]2[C@@H]3CC=C4C[C@@H](O)CC[C@]4(C)[C@H]3CC[C@]12C` [Pregnenolone] yielded a mean cell size of 12.46 ± 0.12.
With `O=C1[C@H]2CCCC[C@H]2C(=O)N1CCCCN1CCN(c2nsc3ccccc23)CC1` [Perospirone hydrochloride] the mean cell size was 12.5 ± 0.18.
Work on `CN1CCN(C2=Nc3cc(Cl)ccc3Nc3ccccc32)CC1` [Clozapine] yielded a mean cell size of 12.4 ± 0.21.
With `COc1ccc2cc([C@H](C)C(=O)O)ccc2c1` [Naproxen] the mean cell size was 13 ± 0.17.
Compound `CCCCCC(=O)O[C@]1(C(C)=O)CC[C@H]2[C@@H]3CCC4=CC(=O)CC[C@]4(C)[C@H]3CC[C@@]21C` [Hydroxyprogesterone caproate] has a mean cell size of 12.47 ± 0.039.
In the case of `COc1cc(Cc2cnc(N)nc2N)cc(OC)c1OC` [Trimethoprim], the mean cell size is reported as 12.4 ± 0.14.
In the case of `CC(C(=O)O)c1ccc2c(c1)[nH]c1ccc(Cl)cc12` (stereo not given) [Carprofen], the mean cell size is reported as 13.82 ± 0.13.
Compound `Nc1ccc(S(=O)(=O)Nc2cnc3ccccc3n2)cc1` [Sulfaquinoxaline sodium] has a mean cell size of 12 ± 0.22.
With `CCN1CCN(C(=O)N[C@@H](C(=O)N[C@@H]2C(=O)N3C(C(=O)O)=C(CSc4nnnn4C)CS[C@H]23)c2ccc(O)cc2)C(=O)C1=O` [Cefoperazone] the mean cell size was 12.5 ± 0.21.
`Cc1ccc(S(=O)(=O)NC(=O)NN2CC3CCCC3C2)cc1` (stereo not given) [Gliclazide] gave a mean cell size of 12.6 ± 0.2.
`CCOC(=O)c1ccc(O)cc1` [Ethylparaben] gave a mean cell size of 12.5 ± 0.25.
Work on `Cc1cccc(Nc2ccccc2C(=O)O)c1C` [Mefenamic Acid] yielded a mean cell size of 12.4 ± 0.21.
For `C[N+]1(C)CCC(=C(c2ccccc2)c2ccccc2)CC1` [Diphemanil Methylsulfate], the mean cell size was 12.6 ± 0.23.
